This is an account of results in ChEMBL document CHEMBL3988442, “University of Dundee, Small-Polar-MMV Screening Library” (2021).

What all share (design): scale not given: direction of the effect not stated beside the values
Experiment [1] concerns the target Protein translocase subunit SecA (Escherichia coli (strain K12)) (UniProt P10408). The experiment in a line: Assay to Identify E. coli SecA ATPase Inhibitors. It is filed as functional. As to conditions: 30 µM.
Experiment [2] addresses T1, Ubiquitin-activating enzyme e1, putative (Leishmania donovani (strain BPK282A1)) (UniProt E9BSI1).
T1 sequence (whole entry): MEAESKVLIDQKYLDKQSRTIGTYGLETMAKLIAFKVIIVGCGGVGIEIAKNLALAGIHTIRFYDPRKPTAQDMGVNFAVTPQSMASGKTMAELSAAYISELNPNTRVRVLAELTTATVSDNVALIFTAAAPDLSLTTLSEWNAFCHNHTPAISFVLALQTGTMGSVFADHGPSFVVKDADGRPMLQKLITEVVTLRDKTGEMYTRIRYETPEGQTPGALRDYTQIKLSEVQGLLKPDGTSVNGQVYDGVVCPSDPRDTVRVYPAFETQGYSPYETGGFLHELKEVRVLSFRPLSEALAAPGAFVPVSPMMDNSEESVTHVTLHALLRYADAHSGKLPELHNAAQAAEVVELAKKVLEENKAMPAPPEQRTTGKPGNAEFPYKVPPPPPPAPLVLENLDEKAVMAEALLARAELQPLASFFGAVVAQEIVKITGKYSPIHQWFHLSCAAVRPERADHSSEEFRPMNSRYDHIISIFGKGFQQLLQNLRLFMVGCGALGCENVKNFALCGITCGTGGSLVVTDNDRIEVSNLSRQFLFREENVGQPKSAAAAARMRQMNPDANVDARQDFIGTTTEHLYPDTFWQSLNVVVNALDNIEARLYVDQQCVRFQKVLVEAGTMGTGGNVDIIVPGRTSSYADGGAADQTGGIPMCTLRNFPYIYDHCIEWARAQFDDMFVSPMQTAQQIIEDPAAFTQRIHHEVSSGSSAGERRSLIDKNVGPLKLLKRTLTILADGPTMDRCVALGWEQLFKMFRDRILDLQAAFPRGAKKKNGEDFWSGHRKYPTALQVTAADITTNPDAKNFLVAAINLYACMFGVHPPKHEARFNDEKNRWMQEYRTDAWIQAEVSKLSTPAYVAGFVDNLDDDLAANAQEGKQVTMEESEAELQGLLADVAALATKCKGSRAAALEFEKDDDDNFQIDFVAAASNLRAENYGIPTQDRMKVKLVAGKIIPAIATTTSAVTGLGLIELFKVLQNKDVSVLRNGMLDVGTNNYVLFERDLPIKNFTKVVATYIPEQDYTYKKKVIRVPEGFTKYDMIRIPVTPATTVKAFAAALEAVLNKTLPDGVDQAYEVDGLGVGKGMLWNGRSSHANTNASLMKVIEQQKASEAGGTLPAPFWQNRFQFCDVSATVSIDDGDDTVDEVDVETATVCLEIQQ
The experiment in a line: Leishmania donovani Ubiquitin Activating Enzyme (LdE1). To be noted: 30 µM. It is filed as functional.

Experiment [3] addresses Sialic acid-binding Ig-like lectin 9 (Homo sapiens) (UniProt Q9Y336). Briefly: Hs-Siglec9 ALPHAscreen SOP 20170721. To be noted: 10 µM. On the technique in general: Bead proximity is the source of the signal in Alpha formats.
Experiment [4] deals with Trypanosoma cruzi. Briefly: Trypanosoma cruzi phosphomannomutase and mannose-1-phosphate guanylyltransferase assay. As to conditions: 10 µM. The class given is functional.
In experiment [5] the target is T2, Arginase-2, mitochondrial (Homo sapiens) (UniProt P78540).
T2 sequence (whole entry): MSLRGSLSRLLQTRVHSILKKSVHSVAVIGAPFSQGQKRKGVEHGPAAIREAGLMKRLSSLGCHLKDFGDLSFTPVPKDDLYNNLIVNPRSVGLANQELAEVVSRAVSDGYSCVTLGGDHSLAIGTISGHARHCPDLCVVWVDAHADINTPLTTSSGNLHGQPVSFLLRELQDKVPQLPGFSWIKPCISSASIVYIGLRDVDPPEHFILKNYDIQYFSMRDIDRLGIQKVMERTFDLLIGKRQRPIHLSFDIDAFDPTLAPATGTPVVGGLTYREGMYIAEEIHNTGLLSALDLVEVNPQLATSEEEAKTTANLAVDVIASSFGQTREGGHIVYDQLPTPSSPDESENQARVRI
Briefly: in vitro enzyme assay to detect the production of urea directly proportional to the activity of Arginase II. Further: in the data most compounds retested in dose-response had high values. The class given is functional. As to conditions: 33.3 µM.

Experiment [6] addresses T3, Proteasome subunit beta (Trypanosoma cruzi) (UniProt O96673).
T3 sequence (whole entry): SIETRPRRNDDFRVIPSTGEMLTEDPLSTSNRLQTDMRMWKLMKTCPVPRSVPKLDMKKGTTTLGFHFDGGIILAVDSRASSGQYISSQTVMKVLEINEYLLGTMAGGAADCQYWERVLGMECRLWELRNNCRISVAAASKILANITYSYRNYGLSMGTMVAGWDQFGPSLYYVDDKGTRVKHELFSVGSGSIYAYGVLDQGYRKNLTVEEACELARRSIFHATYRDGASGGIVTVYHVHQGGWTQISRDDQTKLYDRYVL
The experiment in a line: Trypanosoma cruzi proteasome chymotrypsin-like activity (TcProtChymo) assay. Further: in the data most compounds retested in dose-response had high values. It is filed as functional. As to conditions: 9.37 µM.

Experiment [7] is filed under the species Homo sapiens. The experiment in a line: To identify inhibition of the IFN signalling (Jak-Stat) pathway via expression of an eGFP reporter gene under the control of an IFN-stimulated response element (ISRE) containing MxA promoter. It is filed as functional. As to conditions: 30 µM. On the technique in general: In a reporter assay the amount or activity of a reporter protein is the signal.

Experiment [8] deals with T4, Tyrosyl-tRNA synthetase, putative (Trypanosoma cruzi (strain CL Brener)) (UniProt Q4DSP6).
T4 sequence (whole entry): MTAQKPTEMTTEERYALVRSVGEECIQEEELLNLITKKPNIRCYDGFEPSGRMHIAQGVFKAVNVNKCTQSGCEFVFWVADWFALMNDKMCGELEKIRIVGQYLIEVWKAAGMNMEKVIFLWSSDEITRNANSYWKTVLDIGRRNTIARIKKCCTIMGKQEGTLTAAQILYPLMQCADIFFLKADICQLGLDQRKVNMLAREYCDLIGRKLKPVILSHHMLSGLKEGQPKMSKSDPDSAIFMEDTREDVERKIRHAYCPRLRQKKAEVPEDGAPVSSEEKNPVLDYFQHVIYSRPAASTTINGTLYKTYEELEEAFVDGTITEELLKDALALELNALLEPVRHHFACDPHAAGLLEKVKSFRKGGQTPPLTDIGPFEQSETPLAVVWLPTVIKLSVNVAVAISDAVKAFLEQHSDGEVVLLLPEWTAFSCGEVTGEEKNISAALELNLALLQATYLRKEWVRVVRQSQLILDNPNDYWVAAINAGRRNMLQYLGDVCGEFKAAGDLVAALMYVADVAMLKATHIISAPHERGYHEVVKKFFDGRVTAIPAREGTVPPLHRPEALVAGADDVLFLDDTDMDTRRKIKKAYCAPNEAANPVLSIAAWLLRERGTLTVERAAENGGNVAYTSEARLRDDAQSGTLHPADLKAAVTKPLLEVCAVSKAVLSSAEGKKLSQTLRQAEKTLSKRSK
Briefly: Trypanosoma cruzi tyrosyl tRNA synthetase (TcYRS) _High Tyrosine SOP. Further: in the data most compounds retested in dose-response had high values. The class given is functional. To be noted: 30 µM.

For experiment [9], the target named is T4, Tyrosyl-tRNA synthetase, putative (Trypanosoma cruzi (strain CL Brener)). Briefly: Trypanosoma cruzi tyrosyl tRNA synthetase (TcYRS) SOP. The class given is functional. As to conditions: 30 µM.
Experiment [10] has as its target Chromo domain-containing protein 1 (Saccharomyces cerevisiae (strain ATCC 204508 / S288c) (Baker's yeast)) (UniProt P32657). The experiment in a line: ScCHD-1 Enzyme Inhibition Assay. Further: in the data most compounds retested in dose-response had high values. The class given is functional. As to conditions: 30 µM.

For some of these results: Potency and affinity values are given separately.

Sequence of Sialic acid-binding Ig-like lectin 9 (Homo sapiens) (Q9Y336 whole entry): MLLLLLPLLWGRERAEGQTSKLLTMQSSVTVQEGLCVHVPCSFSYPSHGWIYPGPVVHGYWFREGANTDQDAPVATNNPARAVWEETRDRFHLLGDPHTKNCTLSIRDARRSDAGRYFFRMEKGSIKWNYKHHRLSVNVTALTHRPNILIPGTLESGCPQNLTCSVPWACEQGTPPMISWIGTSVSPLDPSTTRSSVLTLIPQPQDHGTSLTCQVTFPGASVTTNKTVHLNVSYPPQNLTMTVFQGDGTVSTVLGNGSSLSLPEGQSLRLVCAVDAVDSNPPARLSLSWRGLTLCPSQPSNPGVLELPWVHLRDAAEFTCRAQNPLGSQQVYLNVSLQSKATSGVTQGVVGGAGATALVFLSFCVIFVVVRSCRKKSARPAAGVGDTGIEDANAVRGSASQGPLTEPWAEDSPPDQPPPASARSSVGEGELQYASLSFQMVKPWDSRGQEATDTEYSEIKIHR
Sequence of Chromo domain-containing protein 1 (Saccharomyces cerevisiae (strain ATCC 204508 / S288c) (Baker's yeast)) (P32657 whole entry, the tested form may be a part): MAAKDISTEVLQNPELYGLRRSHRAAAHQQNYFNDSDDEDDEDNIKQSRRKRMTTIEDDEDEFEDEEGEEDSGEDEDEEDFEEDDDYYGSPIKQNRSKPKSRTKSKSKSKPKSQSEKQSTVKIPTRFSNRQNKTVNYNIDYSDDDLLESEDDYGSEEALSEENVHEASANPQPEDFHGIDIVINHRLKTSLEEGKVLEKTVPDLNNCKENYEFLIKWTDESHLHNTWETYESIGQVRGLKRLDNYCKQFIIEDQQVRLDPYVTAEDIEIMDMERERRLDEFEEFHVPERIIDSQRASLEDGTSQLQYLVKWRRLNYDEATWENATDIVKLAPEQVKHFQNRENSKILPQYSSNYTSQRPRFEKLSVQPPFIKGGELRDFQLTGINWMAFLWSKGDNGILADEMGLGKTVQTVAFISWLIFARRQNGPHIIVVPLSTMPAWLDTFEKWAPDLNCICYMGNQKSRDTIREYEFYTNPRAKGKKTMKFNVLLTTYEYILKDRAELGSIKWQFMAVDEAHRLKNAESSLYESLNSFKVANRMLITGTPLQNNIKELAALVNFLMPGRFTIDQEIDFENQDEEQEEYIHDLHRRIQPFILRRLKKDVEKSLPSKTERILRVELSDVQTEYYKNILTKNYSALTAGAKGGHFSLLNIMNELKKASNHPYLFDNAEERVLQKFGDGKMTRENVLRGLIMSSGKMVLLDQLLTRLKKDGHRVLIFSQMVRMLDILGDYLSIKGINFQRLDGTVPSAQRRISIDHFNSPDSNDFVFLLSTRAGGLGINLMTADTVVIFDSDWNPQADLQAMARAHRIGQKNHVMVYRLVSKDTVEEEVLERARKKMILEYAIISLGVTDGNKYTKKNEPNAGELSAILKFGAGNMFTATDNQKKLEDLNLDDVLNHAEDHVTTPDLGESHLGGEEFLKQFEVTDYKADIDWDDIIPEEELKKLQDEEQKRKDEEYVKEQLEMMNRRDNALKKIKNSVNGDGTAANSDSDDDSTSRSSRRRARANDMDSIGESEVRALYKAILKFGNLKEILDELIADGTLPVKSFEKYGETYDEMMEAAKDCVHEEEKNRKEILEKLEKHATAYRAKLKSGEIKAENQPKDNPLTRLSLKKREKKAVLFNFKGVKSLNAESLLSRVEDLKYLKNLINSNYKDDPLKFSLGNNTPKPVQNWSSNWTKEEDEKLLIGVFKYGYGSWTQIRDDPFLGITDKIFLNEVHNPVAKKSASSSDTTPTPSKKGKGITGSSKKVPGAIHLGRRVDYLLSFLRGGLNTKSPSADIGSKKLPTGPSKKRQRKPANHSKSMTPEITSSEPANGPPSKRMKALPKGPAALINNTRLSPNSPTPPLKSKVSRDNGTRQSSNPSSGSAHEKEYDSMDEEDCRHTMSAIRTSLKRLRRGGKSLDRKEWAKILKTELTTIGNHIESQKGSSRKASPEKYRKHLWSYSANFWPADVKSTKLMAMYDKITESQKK
Sequence of Protein translocase subunit SecA (Escherichia coli (strain K12)) (P10408 whole entry): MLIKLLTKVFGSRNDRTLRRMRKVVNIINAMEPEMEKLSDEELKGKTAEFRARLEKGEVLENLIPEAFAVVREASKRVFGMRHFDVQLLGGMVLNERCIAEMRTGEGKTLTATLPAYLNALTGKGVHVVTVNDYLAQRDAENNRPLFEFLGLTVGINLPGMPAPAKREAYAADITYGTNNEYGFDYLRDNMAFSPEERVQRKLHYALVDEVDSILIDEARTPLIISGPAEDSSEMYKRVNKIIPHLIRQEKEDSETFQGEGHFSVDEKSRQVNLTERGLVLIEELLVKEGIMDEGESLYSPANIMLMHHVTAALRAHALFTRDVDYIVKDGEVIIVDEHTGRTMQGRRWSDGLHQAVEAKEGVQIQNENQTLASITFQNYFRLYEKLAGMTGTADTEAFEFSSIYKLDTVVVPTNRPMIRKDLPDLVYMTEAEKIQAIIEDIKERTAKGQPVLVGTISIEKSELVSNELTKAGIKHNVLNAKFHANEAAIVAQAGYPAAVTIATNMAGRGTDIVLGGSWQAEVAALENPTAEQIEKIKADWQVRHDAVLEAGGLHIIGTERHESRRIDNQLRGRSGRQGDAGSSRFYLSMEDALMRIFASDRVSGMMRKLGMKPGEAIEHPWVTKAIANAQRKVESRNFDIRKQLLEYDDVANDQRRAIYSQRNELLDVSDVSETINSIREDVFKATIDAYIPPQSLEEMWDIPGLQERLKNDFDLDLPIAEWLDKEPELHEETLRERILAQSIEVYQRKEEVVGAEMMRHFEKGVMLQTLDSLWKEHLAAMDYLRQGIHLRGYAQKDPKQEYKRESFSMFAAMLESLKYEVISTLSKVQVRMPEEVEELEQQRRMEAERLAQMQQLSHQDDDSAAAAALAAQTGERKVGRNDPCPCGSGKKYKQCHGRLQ

On to `CN(Cc1noc(C2CC2)n1)C1CCN(Cc2nnc(C3CC3)o2)C1` (stereo not given), for which the Percent Effect in experiment [1] is 4.16%; in experiment [2], 15.6%; in experiment [3] it was -1.39%; in experiment [4], -6.16%; in experiment [5], 1.02%; in [6] it was 17.4%. Besides, the Percent Effect is 20.4% in experiment [7], 6.86% in experiment [8], 16.5% in experiment [9] and -8.04% in [10].
With `Cc1[nH]ncc1C(=O)N1CCN(CC(O)C(C)(C)C)CC1` (stereo not given), the Percent Effect in [1] was -2.19%; in [2], 17.9%; in experiment [3] it was -6.77%; in experiment [4] it was 7.23%; in [5] it was -2.46%; in [6], 8.79%. Besides, the Percent Effect in [7] was -1.39%; in experiment [8], 6.22%; in experiment [9], 20.5%; in experiment [10] it was -6.95%.
`CCC1c2ccsc2CCN1C(=O)NCCNc1ncccn1` (stereo not given): the Percent Effect in [1] is 0.216%; in [2] it was 15.4%; in experiment [3], -5.88%; in experiment [4], 6.29%; in [5], 6.15%; in [6], 9.3%. The Percent Effect was 10% in experiment [7], 6.22% in [8], 22.9% in experiment [9] and -7.01% in experiment [10].
Take `O=C(NCCn1ccnc1)N1CCN(c2nccs2)CC1`: the Percent Effect in experiment [1] was -0.752%; in experiment [2], 15.6%; in experiment [3], -5.93%; in [4], -7.28%; in experiment [5], 4.71%; in experiment [6] it was 18.2%. In addition, the Percent Effect in [7] is 6.33%; in experiment [8] it was 2.94%; in [9], 7.06%; in [10], -11.9%.
Regarding `Cc1nccn1Cc1nnc(C2CCCN(Cc3cccnc3)C2)n1C` (stereo not given), the Percent Effect in experiment [1] was -4.77%; in [2], 16.2%; in [3], 4.69%; in experiment [4], 5.53%; in experiment [5] it was -6.64%; in experiment [6], 12.3%. In addition, the Percent Effect was 5.04% in [7], 9.04% in experiment [8], 14.6% in experiment [9] and -2.63% in [10].
On to `COc1cc(N2CCCC(c3nccn3CCN(C)C)C2)nc(N)n1` (stereo not given), for which the Percent Effect in [1] is -9.14%; in experiment [2] it was 2.7%; in experiment [3], 4.84%; in experiment [4], 3.59%; in experiment [5], 4.54%; in experiment [6], 4.62%. Also, the Percent Effect in [7] was 5.13%; in experiment [8], 7.98%; in experiment [9], 17.1%; in experiment [10], 11.6%.
For `Cc1nc(CN2CCCC(CCNS(C)(=O)=O)C2)c[nH]1` (stereo not given), the Percent Effect in [1] is -6.15%; in experiment [2], 0%; in experiment [3] it was 1.08%; in [4], -0.873%; in [5], 3.85%; in [6], 1.71%. In addition, the Percent Effect is 7.77% in experiment [7], 3.72% in experiment [8], 9.76% in [9] and -0.429% in experiment [10].
